# Experimental data from PubChem BioAssay (NCI).
# This is part of a sample that, as a whole, favours compounds with a hit. Of some 83,000 tested, about 20% had one in any assay.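 For each line, cells grew in 96-well plates with the test compound present at a single concentration for 48 hours.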 A number with no mark means an inactive call. Calls of active or inactive are those of the source. The calls were made as follows: active = growth percent below 10; inactive = the rest.
# Assays:
# Experiment in all cases: NCI-60 one-dose screen, 48 h (100 = growth as untreated, 0 = no growth, -100 = all killed)
# [1] = tested on: NCI-H23 lung; conditions: 10 µM unless noted
# [2] = tested on: DU-145 prostate; conditions: 10 µM unless noted
# [3] = tested on: MDA-MB-231 breast; conditions: 10 µM unless noted
# [4] = tested on: SF-268 CNS; conditions: 10 µM unless noted
# [5] = tested on: SF-539 CNS; conditions: 10 µM unless noted
# [6] = tested on: M14 melanoma; conditions: 10 µM unless noted
# [7] = tested on: HCT-15 colon; conditions: 10 µM
# [8] = tested on: HT29 colon; conditions: 10 µM unless noted
# [9] = tested on: SNB-75 CNS; conditions: 10 µM unless noted
# [10] = tested on: PC-3 prostate; conditions: 10 µM unless noted
# [11] = tested on: UACC-62 melanoma; conditions: 10 µM unless noted
# [12] = tested on: SK-MEL-28 melanoma; conditions: 10 µM unless noted
# [13] = tested on: SN12C renal; conditions: 10 µM unless noted
# [14] = tested on: ACHN renal; conditions: 10 µM unless noted
# [15] = tested on: OVCAR-8 ovarian; conditions: 10 µM unless noted
# [16] = tested on: OVCAR-5 ovarian; conditions: 10 µM unless noted
# [17] = tested on: NCI/ADR-RES ovarian; conditions: 10 µM unless noted
# [18] = tested on: MDA-MB-435 melanoma; conditions: 10 µM unless noted
# [19] = tested on: HCT-116 colon; conditions: 10 µM unless noted
# [20] = tested on: KM12 colon; conditions: 10 µM unless noted
SMILES,growth [1],growth [2],growth [3],growth [4],growth [5],growth [6],growth [7],growth [8],growth [9],growth [10],growth [11],growth [12],growth [13],growth [14],growth [15],growth [16],growth [17],growth [18],growth [19],growth [20]
CC(=O)O[C@H]1C[C@H](O[C@H]2[C@@H](O)C[C@H](O[C@H]3[C@@H](O)C[C@H](O[C@H]4CC[C@@]5(C)C(CCC6C5C[C@@H](O)[C@]5(C)[C@@H](C7=CC(=O)OC7)CC[C@]65O)C4)O[C@@H]3C)O[C@@H]2C)O[C@H](C)[C@H]1O[C@@H]1O[C@H](CO)[C@@H](O)[C@H](O)[C@H]1O (stereo partly drawn),-64.1% (active),-100% (active),-46.2% (active),-100% (active),-88% (active),-77% (active),-79.1% (active),-86% (active),-66.1% (active),-6.71% (active),-94.3% (active),-70.5% (active),-38.9% (active),-59.1% (active),-92.6% (active),-86.1% (active),-69.5% (active),-97.9% (active),-90.5% (active),-100% (active)
CCN(CC)c1ccc(C=C2C(=O)NC(=S)NC2=O)cc1,93.4%,98.8%,93.7%,80.1%,97.4%,102%,77.5%,92.2%,75.8%,–,85.9%,103%,91.8%,95.7%,93%,95.1%,100%,98.1%,93.9%,96.8%
CC[C@]12C=CCN3CC[C@@]4(c5ccc(OC)cc5N(C)[C@H]4[C@@](O)(C(=O)OC)[C@@H]1OC(=O)CCCN1CCN(CCCC(=O)O[C@@H]4[C@]5(CC)C=CCN6CC[C@@]7(c8ccc(OC)cc8N(C)[C@H]7[C@@]4(O)C(=O)OC)[C@@H]65)CC1)[C@@H]32,-80.6% (active),-90.6% (active),-89.6% (active),-82.6% (active),-95.5% (active),-80.6% (active),-74.3% (active),-81.3% (active),-94.3% (active),-80.3% (active),-87.7% (active),-91.6% (active),-81.4% (active),-83.3% (active),-71.1% (active),-87.8% (active),-40.6% (active),-89.3% (active),-84% (active),-73.9% (active)
ClCCN(CCCl)c1ccc(/C=C\c2ccnc3ccccc23)cc1,61.6%,90.6%,92.2%,94.9%,92.5%,85.5%,75%,–,84.6%,55.5%,59.2%,98.1%,75.7%,76%,79.8%,119%,80.4%,76%,52.2%,83.1%
Cn1cnnc1[S-].[Au+].c1ccc([PH+](c2ccccc2)c2ccccc2)cc1,15.8%,33.6%,30.3%,12.5%,15.4%,-11.9% (active),-67.4% (active),39.8%,-62.3% (active),23.8%,-15.1% (active),10.5%,15.9%,-42.3% (active),20.3%,91.9%,69.5%,11.1%,3.71% (active),58.3%
O=C(N/N=C/c1ccc([N+](=O)[O-])o1)c1cc([N+](=O)[O-])cc([N+](=O)[O-])c1O,94.1%,111%,93.5%,101%,112%,102%,93.3%,97.4%,83%,85.9%,88.9%,113%,96.1%,90.6%,89.8%,114%,89.1%,98.3%,92.6%,99.7%
COc1cc(C2CC(=O)Nc3nc(N)[se]c32)c(OC)c2c1OCO2 (stereo not drawn),99.7%,103%,96.3%,107%,91%,85.1%,101%,98.5%,101%,51.6%,99.3%,104%,97.3%,99.1%,104%,108%,109%,99%,65.7%,70.3%
NC(Cc1ccc(O)cc1)C(=O)N/N=C/c1ccc(N(CCCl)CCCl)cc1 (stereo not drawn),69.6%,69.2%,73.7%,55.9%,33.3%,93.6%,85.8%,100%,70.2%,56%,31.4%,108%,46.4%,75.1%,80.5%,115%,78.4%,84.7%,84%,75%
COc1ccc(CN2CCN(Cc3ccccc3)CC2)c(O)c1,94.8%,97.4%,104%,100%,117%,89.5%,99.2%,87.7%,89.8%,86.2%,96.2%,115%,91.2%,87.5%,98.2%,101%,83.4%,103%,83.4%,100%
CCOc1c(Cl)cc(CNC(C)C(O)c2ccccc2)cc1OC (stereo not drawn),80.4%,57%,59.9%,66.8%,82.8%,57.4%,47.1%,53.1%,-15.5% (active),57.2%,63.2%,41.5%,79.8%,76.8%,56.5%,103%,50.9%,1.97% (active),59.2%,55.3%
NC(=O)C(Br)CBr (stereo not drawn),24.1%,-28.2% (active),14.3%,-23.1% (active),39.2%,-88.3% (active),-7.98% (active),-21.8% (active),103%,13.9%,19.9%,-28% (active),22%,-76.2% (active),-24.1% (active),10.9%,15.3%,-73.3% (active),-92.7% (active),71.4%
CCC[CH2][Sn]([CH2]CCC)([CH2]CCC)[O]C(=O)c1ccc(Cl)cc1Cl,-65.5% (active),-98% (active),-88.2% (active),-95.5% (active),-91.7% (active),-85.8% (active),-82.9% (active),-64.7% (active),-93.2% (active),-76.8% (active),-95.4% (active),–,-83.9% (active),-100% (active),-63.6% (active),-95.1% (active),-68.6% (active),-85.4% (active),-87.6% (active),-92.4% (active)
O=C(CCc1ccco1)NC1CCN(CC2(c3ccc(Cl)cc3)CCC2)CC1,-22.6% (active),24%,-6.18% (active),22.1%,34.5%,10.3%,18.7%,10.5%,16%,1.34% (active),17%,30.1%,5.58% (active),13.8%,12.2%,53.2%,6.97% (active),4.28% (active),7.86% (active),1.4% (active)
CCCC(C)(C)c1ccc2c(c1)OC(C)(C)[C@@H]1CC=C(C)C[C@@H]21,96.1%,108%,108%,93%,104%,99.7%,107%,102%,88.2%,84.3%,98%,112%,105%,105%,97.7%,107%,98.9%,105%,87.6%,103%
CCCCCCCCCCCCOc1ccc(C(=O)Oc2ccc(CSP3(=O)OCC4OC(n5cnc6c(N)ncnc65)C(F)C4OP(=O)(O)OCC4OC(n5ccc(=O)[nH]c5=O)C(F)C4O3)cc2)cc1 (stereo not drawn),101%,103%,108%,107%,24%,86.2%,101%,78.8%,107%,100%,118%,121%,109%,–,109%,115%,102%,106%,83.2%,106%
CC(=O)[O][Hg][CH2]C1(C)COC(C)([CH2][Hg][O]C(C)=O)CO1 (stereo not drawn),65.4%,–,42.8%,88.2%,-87.2% (active),39%,-94% (active),-25.6% (active),38%,89.5%,95.8%,18.3%,-87.1% (active),63.1%,50.7%,114%,94.9%,-2.3% (active),-86.2% (active),–
CCOP(=O)(OCC)Oc1ccc(Sc2ccc(OP(=O)(OCC)OCC)cc2)cc1,–,103%,119%,100%,104%,100%,107%,108%,95%,90.9%,111%,111%,101%,115%,99.8%,105%,93.7%,96.8%,100%,99.9%
